Assay outcomes (PubChem BioAssay)
An excerpt weighted towards active compounds, which were near 0.25% of everything screened.
ERG-DNA inh: qHTS for Small Molecule Inhibitors of the ERG Ets/DNA interaction. Transcriptional regulator ERG (Homo sapiens), P11308. fluorescence polarization, His-ERG Ets domain / labelled DNA. Potency, µM (top dose mostly 76.9 µM), for the others: top-dose FP activity, negative = inhibition, usual class: inhibitors. actives 0.028% (n = 370,000). AID 624246, 2012; active = well fitted inhibition curve with a large enough effect in the polarisation, with a control signal flat; inconclusive = small, poorly fitted or top-dose-only effect, or effect the other way, or a change in a side signal; inactive = no such curve, though single readings can be large or run the other way; the % refers to the polarisation;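 note: polarization taken with two DNA probes labelled with fluorescein and Texas red; % of control where 0% means no effect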
Target sequence (P11308 whole entry, looked up, the tested form may be a part): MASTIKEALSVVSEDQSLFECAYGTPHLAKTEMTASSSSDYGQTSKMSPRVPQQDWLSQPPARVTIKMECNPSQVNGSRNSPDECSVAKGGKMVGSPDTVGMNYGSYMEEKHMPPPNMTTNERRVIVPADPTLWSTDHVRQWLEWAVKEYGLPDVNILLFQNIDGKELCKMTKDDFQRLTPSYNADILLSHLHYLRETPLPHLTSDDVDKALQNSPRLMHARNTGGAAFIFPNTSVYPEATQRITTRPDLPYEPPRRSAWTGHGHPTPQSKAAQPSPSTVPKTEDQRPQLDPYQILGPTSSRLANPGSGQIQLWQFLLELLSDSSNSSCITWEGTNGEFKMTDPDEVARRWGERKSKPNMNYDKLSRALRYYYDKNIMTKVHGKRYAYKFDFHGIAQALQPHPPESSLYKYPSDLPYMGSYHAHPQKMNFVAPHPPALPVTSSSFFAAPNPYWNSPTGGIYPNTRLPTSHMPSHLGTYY
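His-tagged ERG Ets domain (1 uM in the protein solution; 300mM KCl, 50mM Tris-HCl, 1mM EDTA, 1mM DTT, pH 7.5) received compound, then a probe mix of 5 nM fluorescein-DNA and 100nM Texas-615-DNA. Fluorescence polarization was read for both dyes.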
Tb PFK inh-1: qHTS Assay to Find Inhibitors of T. brucei phosphofructokinase; Potency, µM (series often up to 57.5 µM), without a hit: at the top dose activity, negative = inhibition, actives largely listed as inhibitors; ATP-dependent 6-phosphofructokinase (Trypanosoma brucei brucei), O15648; actives 0.17% (n = 330,000); T. brucei PFK, ADP-Glo luminescence;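 note: 0% = uninhibited 1x PFK enzyme wells and -100% = no-enzyme wells; nearly all actives have a fitted effect of over 60% in size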
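1.25 nM PFK with 0.5 mM F6P and 0.1 mM ATP in 0.1 M TEA pH 8.0, 5 mM MgCl2, incubated 45 min at room temperature; ADP measured by ADP-Glo luminescence; compounds titrated up to 57 uM.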
BCR signal inh: qHTS Assay to Find Inhibitors of Chronic Active B-Cell Receptor Signaling. actives 0.05% (n = 340,000). Potency, µM (top dose mostly 46.1 µM), without a hit: top-dose activity change, negative = inhibition, hits mostly inhibitors. ABC-DLBCL IkBa-CBG/CBR reporter, luminescence ratio, 4 h; active = well fitted inhibition curve with a large enough effect in the signal ratio, with a control signal flat, not every such curve was filed as active; inconclusive = small, poorly fitted or top-dose-only effect, or effect the other way, or a change in a side signal; the % refers to the signal ratio;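 note: plate controls were basal doxycycline-induced cells for no effect and cells given 10 µM MG132 for full effect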
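Cell line TMD8 (human ABC DLBCL), stably expressing tet-inducible CBG68-IkBa fusion and CBR; IMDM/0.5% FBS; cpd up to 46 uM; dox induction, 4 h, 37C/5% CO2; dual luminescence; green/red ratio; MG132 control.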
Pin1 inh: qHTS Assay to Find Inhibitors of Pin1 | actives 0.009% (n = 390,000) | Potency, µM (top dose mostly 115 µM), without a hit: top-dose activity, negative = inhibition, usual class: inhibitors | Pin1 FP peptide displacement, HiFluor488, 10 min | Peptidyl-prolyl cis-trans isomerase NIMA-interacting 1 (Homo sapiens), Q13526; active = well fitted inhibition curve with a large enough effect in the polarisation, with a control signal flat, not every such curve was filed as active; inconclusive = small, poorly fitted or top-dose-only effect, or effect the other way, or a change in a side signal; inactive = no such curve, though single readings can be large or run the other way; the % refers to the polarisation; note: % is set by controls: 0 for no effect and ±100 for the full control effect
PGK inhibitor: qHTS Assay to Find Inhibitors of Phosphoglycerate Kinase. Phosphoglycerate kinase, glycosomal (Trypanosoma brucei brucei), P07378. PGK/GAPDH coupled, Kinase-Glo luminescence, 60 min. Potency, µM (titrated, usually from 57.5 µM), for inactives: at the highest dose activity change, negative = inhibition, actives largely listed as inhibitors. actives 0.043% (n = 380,000); note: % is set by controls: 0 for no effect and ±100 for the full control effect; nearly all actives have a fitted effect of over 60% in size
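Recombinant glycosomal PGK reaction used 1,3-bisphosphoglycerate generated in-well by GAPDH (100nM final) in 100mM TEA pH 7.6, 5mM MgCl2, 0.01% Tween-20. After 60 minutes at room temperature, ATP was read by Kinase-Glo Plus luminescence end-point.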
TbPFK ATP: Tb PFK orthogonal confirmatory assay using ATP depletion (Kinase-Glo Plus) as an alternative measure of Tb PFK activity: Hit Validation; shares compounds with Tb PFK inh-1; Tb PFK enzyme, ATP depletion, Kinase-Glo Plus luminescence; Potency, µM (doses to about 57.5 µM), without a hit: at the top dose inhibition; actives 47% (n = 1,100); AID 504636, 2011; calls by dose curve; note: nearly all actives have a fitted effect of over 60% in size
Tb PFK inh-2: Inhibitors of T. brucei phosphofructokinase: Hit Validation; actives 41% (n = 1,100); purified T. brucei PFK, ADP-Glo luminescence, 45 min; AID 504637, 2011; shares compounds with Tb PFK inh-1; Potency, µM (doses to about 57.5 µM), for the others: at the highest dose activity change, negative = inhibition, hits mostly inhibitors;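 note: plate controls were full PFK enzyme control for no effect and no enzyme control for full effect; nearly all actives have a fitted effect of over 60% in size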
An asterisk follows results filed as active. Unless noted, calls come from the whole dose curve; as a rule, active = well fitted curve in the direction sought with a large enough effect; inconclusive = small, poorly fitted or top-dose-only effect, or another doubt; inactive = no such curve, though single readings can be large; an effect the other way counts as inactive or inconclusive. Potency is the fitted concentration of half-maximal effect.

For O=C(/C=C/c1ccc(OCCCF)cc1)NCc1cccc(Cl)c1 the results were ERG-DNA inh 1%, Tb PFK inh-1 inconclusive, BCR signal inh -1%, Pin1 inh -1%, PGK inhibitor 0%, TbPFK ATP inconclusive and Tb PFK inh-2 inconclusive.
Screening O=C(NNC(=O)c1ccncc1)Nc1ccc([N+](=O)[O-])cc1 returned ERG-DNA inh 10%, Tb PFK inh-1 inconclusive, BCR signal inh inconclusive, Pin1 inh -1%, PGK inhibitor 6%, TbPFK ATP inconclusive and Tb PFK inh-2 inconclusive.
O=C(CSc1nc(-c2ccccc2)nc2c1Cc1ccccc1O2)Nc1ccccc1 was read as Tb PFK inh-1 4% and BCR signal inh 13%.
Oc1ccc(C2=Nn3c(nnc3-c3ccco3)SC2)cc1O was read as ERG-DNA inh -9%, Tb PFK inh-1 7.6µM*, BCR signal inh inconclusive, Pin1 inh inconclusive, PGK inhibitor inconclusive, TbPFK ATP inconclusive and Tb PFK inh-2 inconclusive.
Screening COc1ccc(/C=N/NC(=O)C2COc3ccccc3O2)cc1OC (stereo unspecified) returned ERG-DNA inh 9%, Tb PFK inh-1 -19%, BCR signal inh 12%, Pin1 inh -2% and PGK inhibitor -8%.
For CC(=O)NC(C)c1ccc(Cl)c(Cl)c1 (stereo unspecified) the results were Tb PFK inh-1 inconclusive, BCR signal inh 0%, Pin1 inh -5%, PGK inhibitor -4%, TbPFK ATP 21µM* and Tb PFK inh-2 30µM*.
`Cc1nn(Cc2ccc(Cl)c(Cl)c2)c(C)c1NC(=O)c1cc(-c2ccco2)on1` gave ERG-DNA inh -2%, Tb PFK inh-1 4.8µM*, BCR signal inh -4%, Pin1 inh 65%, PGK inhibitor 2%, TbPFK ATP 2.7µM* and Tb PFK inh-2 6µM*.
`CCOC(=O)c1c(NC(=O)C2C3C=CC(C3)C2(C)C(=O)O)sc2c1CCCC2` (stereo unspecified) gave ERG-DNA inh 1%, Tb PFK inh-1 inconclusive, BCR signal inh inconclusive, Pin1 inh 0%, PGK inhibitor inconclusive, TbPFK ATP inconclusive and Tb PFK inh-2 27µM*.
O=C(/C=C/c1ccco1)OCC(=O)N1CCCCC1 was read as ERG-DNA inh -3%, Tb PFK inh-1 inconclusive, BCR signal inh -2%, Pin1 inh -2%, PGK inhibitor -3%, TbPFK ATP 6µM* and Tb PFK inh-2 inconclusive.
O=C(COc1ccc([N+](=O)[O-])cc1)Nc1cc(C(=O)O)cc(C(=O)O)c1 was read as ERG-DNA inh -10%, Tb PFK inh-1 inconclusive, BCR signal inh inconclusive, Pin1 inh -3%, PGK inhibitor -10%, TbPFK ATP 13µM* and Tb PFK inh-2 27µM*.
For O=S(=O)(c1ccc2c(c1)OCCO2)N1CCN(S(=O)(=O)c2cccs2)CC1 the results were Pin1 inh 1%.
For COc1ccc(C2c3ccc(OCc4ccccc4)cc3Oc3ncn(CCN4CCOCC4)c(=N)c32)cc1OC (stereo unspecified) the results were Pin1 inh -1%.
